Target: T1, USP15 (UniProt Q9Y4E8)
T1 sequence (whole entry): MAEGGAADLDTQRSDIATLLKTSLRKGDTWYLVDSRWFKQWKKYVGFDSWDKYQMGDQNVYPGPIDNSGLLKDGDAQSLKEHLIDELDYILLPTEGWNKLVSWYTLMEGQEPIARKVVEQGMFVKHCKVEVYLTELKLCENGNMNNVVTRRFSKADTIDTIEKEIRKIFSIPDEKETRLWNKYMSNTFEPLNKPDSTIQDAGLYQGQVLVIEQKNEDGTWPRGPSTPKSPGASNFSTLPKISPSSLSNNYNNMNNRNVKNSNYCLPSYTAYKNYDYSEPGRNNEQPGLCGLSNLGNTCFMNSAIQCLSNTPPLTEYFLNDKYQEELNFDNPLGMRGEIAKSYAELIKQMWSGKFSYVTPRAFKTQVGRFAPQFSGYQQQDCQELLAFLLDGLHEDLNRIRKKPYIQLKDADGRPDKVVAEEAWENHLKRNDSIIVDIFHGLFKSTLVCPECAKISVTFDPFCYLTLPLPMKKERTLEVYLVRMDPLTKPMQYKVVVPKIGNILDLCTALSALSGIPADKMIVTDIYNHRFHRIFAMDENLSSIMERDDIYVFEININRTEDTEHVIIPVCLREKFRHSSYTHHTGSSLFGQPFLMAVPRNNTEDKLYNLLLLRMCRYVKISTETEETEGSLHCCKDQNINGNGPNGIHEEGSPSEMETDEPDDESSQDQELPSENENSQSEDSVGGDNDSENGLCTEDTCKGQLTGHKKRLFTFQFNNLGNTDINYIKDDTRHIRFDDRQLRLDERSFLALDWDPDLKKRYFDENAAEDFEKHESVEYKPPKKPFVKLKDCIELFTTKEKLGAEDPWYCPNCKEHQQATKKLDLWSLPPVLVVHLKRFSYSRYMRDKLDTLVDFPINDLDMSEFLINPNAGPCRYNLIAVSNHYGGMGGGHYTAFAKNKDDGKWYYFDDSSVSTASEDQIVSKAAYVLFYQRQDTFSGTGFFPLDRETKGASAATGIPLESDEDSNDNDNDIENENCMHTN
Assay: log2 ratio of Biotin-Ahx-Ub-VS probe labelling (fragment/DMSO); higher = less target engagement (more negative = stronger competition), active = hit call of the paper (q ≤ 0.05, log2 ratio ≤ -1)
Conditions: compound concentration: 200 uM; treatment time: 3 h
Outline: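 HEK293T lysate (495 µg per sample, in Tris/CHAPS/IGEPAL buffer with protease inhibitors) was exposed in triplicate for 3 h to fragment at 200 µM or to vehicle, then to Biotin-Ahx-Ub-VS at 0.5 µM final for 1 h. Labelled DUBs were enriched on NeutrAvidin, digested with LysC and trypsin, and analysed by diaPASEF LC-MS/MS. Spectronaut label-free quantities were normalised to the global median, and values are average log2 ratios of fragment over vehicle from an unpaired t-test. Only proteins with ≥2 unique peptides were used.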

log2 ratio of Biotin-Ahx-Ub-VS probe labelling, inactive:
Cl.O=C(CCl)N1CCC(n2nc3ccccc3n2)CC1 -0.702, Cc1cccc(C)c1NC(=O)CCl -0.203, CCN(C(=O)CCl)C1CCS(=O)(=O)C1 (stereo not given) -0.218, Cl.O=C(CCl)N[C@H]1C[C@@H](n2cccn2)C1 -0.22, Cc1ccc2nnc(CNC(=O)CCl)n2c1 -0.0934, O=C(CCl)Nc1ccc(N2CCCC2=O)cc1 0.104, Cl.O=C(CCl)NCc1ccnc(Oc2ccccc2F)c1 -0.115, O=C(CCl)N1CCC(S(=O)(=O)c2ccc(F)cc2)CC1 -0.327, Cl.O=C(CCl)N1CCn2ncc(O)c2C1 -0.99, Cc1cccc(NC(=O)CCl)c1C -0.43, CCN(C(=O)CCl)C1CCCCC1 -0.0855, O=C(CCl)NC1(c2ccc3c(c2)OCCO3)CCCC1 -0.213, O=C(CCl)N1CCN(C(=O)Nc2ccccc2)CC1 -0.101, O=C(CCl)NC(Cn1ccccc1=O)c1ccccc1 (stereo not given) -0.0415, CC1CCc2onc(CNC(=O)CCl)c2C1 (stereo not given) -0.0914, O=C(CCl)N1CCCCCC1c1ncon1 (stereo not given) -0.142, Cc1cccc(N(CCC#N)C(=O)CCl)c1C -0.0542, O=C(CCl)Nc1ccccc1C(F)(F)F -0.122, Cc1ccccc1OCC(=O)N1CCN(C(=O)CCl)CC1 -0.416, CN(C)C(=O)c1ccc(CNC(=O)CCl)cc1 0.0414, Cl.Cn1cnc2cc(CNC(=O)CCl)ccc21 -0.333, N#Cc1ccc(CNC(=O)CCl)cc1 -0.145, Cc1nc(CN2CCCN(C(=O)CCl)CC2)no1.Cl -0.0311, Cc1ccc(C)c(NC(=O)CCl)c1 -0.203, Cc1cc(CC(C)NC(=O)CCl)n[nH]1 (stereo not given) -0.325, O=C(CCl)N1CCCN(C(=O)c2ccc(Cl)cc2)CC1 -0.429, Cl.O=C(CCl)NCCN1CCc2ccccc21 -0.991, CC1(NC(=O)CCl)CCS(=O)(=O)C1 (stereo not given) -0.845, N#Cc1ccc(Cl)cc1NC(=O)CCl -0.0346, O=C(CCl)N1CCCC1c1ccsc1 (stereo not given) -0.548, O=C(CCl)NCc1ccc(N2CCOCC2)nc1 -0.285, O=C(CCl)NCc1cccc(F)c1 -0.273, COc1ccccc1C(C)NC(=O)CCl (stereo not given) -0.251, COc1ccc(Cl)cc1NC(=O)CCl -0.674, O=C(CCl)N1CCC(c2nc3ccccc3o2)CC1 -0.214
